Article PMC7862700, “An all-to-all approach to the identification of sequence-specific readers for epigenetic DNA modifications on cytosine”

Tests used:
Assay in all cases: DAPPL (digital affinity profiling via proximity ligation, sequencing); 10 mM Tris-HCl pH 7.5, 50 mM NaCl, 1 mM DTT, 4% glycerol, room temperature, 30 min; GST-TFs on glutathione beads, 16-mer random dsDNA library, 0.1% formaldehyde crosslink after washing; high values mean tight binding
FLI1 = target: T1, FLI1 (Homo sapiens, UniProt Q01543 1-452); conditions: protein: recombinant; tags: N-terminal GST; dsDNA, one strand shown
T1 sequence: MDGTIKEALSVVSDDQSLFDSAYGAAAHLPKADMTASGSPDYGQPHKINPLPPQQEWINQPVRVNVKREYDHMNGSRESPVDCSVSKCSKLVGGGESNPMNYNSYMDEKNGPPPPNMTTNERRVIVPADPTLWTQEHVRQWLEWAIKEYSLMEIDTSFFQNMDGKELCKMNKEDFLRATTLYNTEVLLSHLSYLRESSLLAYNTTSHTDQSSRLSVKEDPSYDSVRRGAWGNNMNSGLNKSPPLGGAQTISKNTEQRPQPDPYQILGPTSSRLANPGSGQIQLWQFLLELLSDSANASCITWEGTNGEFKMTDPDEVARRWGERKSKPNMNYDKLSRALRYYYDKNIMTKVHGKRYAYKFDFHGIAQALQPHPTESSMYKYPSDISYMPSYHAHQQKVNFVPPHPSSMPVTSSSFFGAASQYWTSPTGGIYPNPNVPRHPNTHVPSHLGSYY
How it was run: (§1)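 Pools of DNA-barcoded human transcription factors, expressed in yeast as GST fusions on glutathione beads and combined with a tag-only sample, were incubated with 200 nmole of a 16-mer random double-stranded DNA library. Incubation took 30 min at room temperature in Tris/NaCl/DTT/glycerol buffer and was followed by washing, 0.1% formaldehyde crosslinking, proximity ligation (BsaI/T4 ligase, 1 h, 37 °C), PCR amplification and sequencing on an Illumina NextSeq500. Binding signal is the ratio of a hexamer's read frequency for a factor to its frequency for the tag-only sample.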

ELK1 = target: T2, ELK1 (Homo sapiens, UniProt P19419 1-428); conditions: protein: recombinant; tags: N-terminal GST; dsDNA, one strand shown
T2 sequence: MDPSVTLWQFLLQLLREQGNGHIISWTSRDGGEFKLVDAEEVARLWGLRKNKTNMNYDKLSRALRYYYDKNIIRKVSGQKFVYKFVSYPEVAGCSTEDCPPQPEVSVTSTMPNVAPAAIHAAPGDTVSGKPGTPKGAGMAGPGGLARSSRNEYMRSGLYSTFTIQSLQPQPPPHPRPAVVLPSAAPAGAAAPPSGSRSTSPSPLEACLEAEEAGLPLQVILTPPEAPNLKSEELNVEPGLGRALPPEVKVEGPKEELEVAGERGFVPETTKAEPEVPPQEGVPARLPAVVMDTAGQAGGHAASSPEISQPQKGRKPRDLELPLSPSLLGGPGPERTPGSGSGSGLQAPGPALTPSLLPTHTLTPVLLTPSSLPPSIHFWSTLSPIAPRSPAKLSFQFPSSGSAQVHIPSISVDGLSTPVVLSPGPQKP
How it was run: as §1

GABPA = target: T3, GABPA (Homo sapiens, UniProt Q06546 1-454); conditions: protein: recombinant; tags: N-terminal GST; dsDNA, one strand shown
T3 sequence: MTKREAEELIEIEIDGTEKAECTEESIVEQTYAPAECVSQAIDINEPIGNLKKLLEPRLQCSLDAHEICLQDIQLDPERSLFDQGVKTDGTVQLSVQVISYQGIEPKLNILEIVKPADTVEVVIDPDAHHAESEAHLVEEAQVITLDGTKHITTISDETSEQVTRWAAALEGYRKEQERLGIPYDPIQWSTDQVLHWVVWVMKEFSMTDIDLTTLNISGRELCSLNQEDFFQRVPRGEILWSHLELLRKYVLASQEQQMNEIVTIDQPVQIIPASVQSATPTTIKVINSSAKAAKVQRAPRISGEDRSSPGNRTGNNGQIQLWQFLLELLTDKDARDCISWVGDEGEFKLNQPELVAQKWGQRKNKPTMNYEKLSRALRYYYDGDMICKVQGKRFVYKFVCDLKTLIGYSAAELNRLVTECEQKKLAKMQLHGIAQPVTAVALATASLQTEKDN
How it was run: as §1

ERG = target: T4, ERG (Homo sapiens, UniProt P11308 1-479); conditions: protein: recombinant; tags: N-terminal GST; dsDNA, one strand shown
T4 sequence: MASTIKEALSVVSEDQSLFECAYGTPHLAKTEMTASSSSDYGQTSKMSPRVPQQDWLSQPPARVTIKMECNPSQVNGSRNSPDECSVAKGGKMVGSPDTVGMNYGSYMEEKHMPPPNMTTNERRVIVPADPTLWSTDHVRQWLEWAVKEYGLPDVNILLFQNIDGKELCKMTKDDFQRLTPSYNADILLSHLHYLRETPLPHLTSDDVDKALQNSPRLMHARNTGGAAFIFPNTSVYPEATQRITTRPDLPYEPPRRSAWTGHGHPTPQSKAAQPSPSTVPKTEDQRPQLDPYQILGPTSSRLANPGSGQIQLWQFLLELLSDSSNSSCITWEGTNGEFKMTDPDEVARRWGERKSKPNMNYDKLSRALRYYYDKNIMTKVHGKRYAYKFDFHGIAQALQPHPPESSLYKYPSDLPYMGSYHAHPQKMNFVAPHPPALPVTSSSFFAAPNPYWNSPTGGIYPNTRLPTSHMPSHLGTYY
How it was run: as §1

ELF1 = ELF1 (Homo sapiens, UniProt P32519 1-619); conditions: protein: recombinant; tags: N-terminal GST; dsDNA, one strand shown
How it was run: as §1

EHF = target: T5, EHF (Homo sapiens, UniProt Q9NZC4 1-300); conditions: protein: recombinant; tags: N-terminal GST; dsDNA, one strand shown
T5 sequence: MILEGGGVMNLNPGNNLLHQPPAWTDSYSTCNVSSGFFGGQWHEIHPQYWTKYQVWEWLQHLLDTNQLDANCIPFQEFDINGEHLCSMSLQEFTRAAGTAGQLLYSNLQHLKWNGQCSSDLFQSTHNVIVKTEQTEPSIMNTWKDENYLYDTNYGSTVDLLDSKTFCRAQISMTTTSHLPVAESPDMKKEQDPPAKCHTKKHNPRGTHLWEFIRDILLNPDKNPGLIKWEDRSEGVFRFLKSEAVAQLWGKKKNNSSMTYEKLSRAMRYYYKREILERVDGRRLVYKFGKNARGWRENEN
How it was run: as §1

SPI1 = SPI1 (Homo sapiens, UniProt P17947 1-270); conditions: protein: recombinant; tags: N-terminal GST; dsDNA, one strand shown
How it was run: as §1

SPIB = SPIB (Homo sapiens, UniProt Q01892 1-262); conditions: protein: recombinant; tags: N-terminal GST; dsDNA, one strand shown
How it was run: as §1

ELK3 = target: T6, ELK3 (Homo sapiens, UniProt P41970 1-407); conditions: protein: recombinant; tags: N-terminal GST; dsDNA, one strand shown
T6 sequence: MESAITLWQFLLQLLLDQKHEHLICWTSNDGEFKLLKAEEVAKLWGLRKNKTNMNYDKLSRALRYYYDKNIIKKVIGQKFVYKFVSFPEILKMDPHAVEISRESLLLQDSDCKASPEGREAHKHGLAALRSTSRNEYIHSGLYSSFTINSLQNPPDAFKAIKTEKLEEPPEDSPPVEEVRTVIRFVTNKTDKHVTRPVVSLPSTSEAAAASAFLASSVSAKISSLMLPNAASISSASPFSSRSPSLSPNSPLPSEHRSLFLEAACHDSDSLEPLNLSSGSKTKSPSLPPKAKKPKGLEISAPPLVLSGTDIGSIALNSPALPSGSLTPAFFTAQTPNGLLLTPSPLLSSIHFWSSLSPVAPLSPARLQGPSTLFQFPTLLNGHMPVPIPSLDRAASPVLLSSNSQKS
How it was run: as §1

FEV = target: T7, FEV (Homo sapiens, UniProt Q99581 1-238); conditions: protein: recombinant; tags: N-terminal GST; dsDNA, one strand shown
T7 sequence: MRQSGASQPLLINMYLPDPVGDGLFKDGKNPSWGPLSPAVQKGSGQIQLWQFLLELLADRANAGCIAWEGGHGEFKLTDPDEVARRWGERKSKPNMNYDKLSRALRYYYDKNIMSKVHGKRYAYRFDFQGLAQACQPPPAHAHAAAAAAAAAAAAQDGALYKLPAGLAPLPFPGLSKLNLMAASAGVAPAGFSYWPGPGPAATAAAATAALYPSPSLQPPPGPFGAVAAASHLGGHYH
How it was run: as §1

ETV5 = ETV5 (Homo sapiens, UniProt P41161 1-510); conditions: protein: recombinant; tags: N-terminal GST; dsDNA, one strand shown
How it was run: as §1

HSF1 = HSF1 (Homo sapiens, UniProt Q00613 1-529); conditions: protein: recombinant; tags: N-terminal GST; chain copies: 3; dsDNA, one strand shown
How it was run: as §1

SPIC = target: T8, SPIC (Homo sapiens, UniProt Q8N5J4 1-248); conditions: protein: recombinant; tags: N-terminal GST; dsDNA, one strand shown
T8 sequence: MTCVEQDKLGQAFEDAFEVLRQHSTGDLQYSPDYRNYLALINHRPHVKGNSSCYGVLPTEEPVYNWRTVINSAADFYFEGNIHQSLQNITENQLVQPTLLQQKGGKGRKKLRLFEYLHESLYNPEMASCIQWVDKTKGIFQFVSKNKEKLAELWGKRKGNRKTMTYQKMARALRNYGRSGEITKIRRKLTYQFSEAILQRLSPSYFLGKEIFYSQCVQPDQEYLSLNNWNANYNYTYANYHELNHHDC
How it was run: as §1

ELF4 = ELF4 (Homo sapiens, UniProt Q99607 1-663); conditions: protein: recombinant; tags: N-terminal GST; dsDNA, one strand shown
How it was run: as §1

ELK4 = target: T9, ELK4 (Homo sapiens, UniProt P28324-2 1-405); conditions: protein: recombinant; tags: N-terminal GST; dsDNA, one strand shown
T9 sequence: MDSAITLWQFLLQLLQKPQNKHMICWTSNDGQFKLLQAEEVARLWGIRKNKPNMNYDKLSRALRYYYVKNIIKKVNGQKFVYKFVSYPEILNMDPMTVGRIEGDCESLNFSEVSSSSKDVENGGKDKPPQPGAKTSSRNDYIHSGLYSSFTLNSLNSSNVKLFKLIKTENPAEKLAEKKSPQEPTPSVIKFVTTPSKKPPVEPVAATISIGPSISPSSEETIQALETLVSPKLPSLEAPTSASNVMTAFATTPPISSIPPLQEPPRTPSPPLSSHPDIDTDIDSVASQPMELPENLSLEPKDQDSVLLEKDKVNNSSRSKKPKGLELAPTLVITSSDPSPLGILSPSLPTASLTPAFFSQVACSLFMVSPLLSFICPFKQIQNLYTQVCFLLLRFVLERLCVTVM
How it was run: as §1

ETV2 = target: T10, ETV2 (Homo sapiens, UniProt O00321 1-342); conditions: protein: recombinant; tags: N-terminal GST; dsDNA, one strand shown
T10 sequence: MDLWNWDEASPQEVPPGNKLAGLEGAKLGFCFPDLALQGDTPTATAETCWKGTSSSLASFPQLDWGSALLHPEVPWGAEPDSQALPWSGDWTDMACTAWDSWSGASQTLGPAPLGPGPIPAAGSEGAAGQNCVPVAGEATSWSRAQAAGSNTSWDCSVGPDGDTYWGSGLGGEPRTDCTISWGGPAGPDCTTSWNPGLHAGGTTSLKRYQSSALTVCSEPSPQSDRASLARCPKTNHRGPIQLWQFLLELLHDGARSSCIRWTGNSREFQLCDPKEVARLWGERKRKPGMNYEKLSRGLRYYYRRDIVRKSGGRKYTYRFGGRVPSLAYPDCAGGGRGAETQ
How it was run: as §1

ELF3 = target: T11, ELF3 (Homo sapiens, UniProt P78545 1-371); conditions: protein: recombinant; tags: N-terminal GST; dsDNA, one strand shown
T11 sequence: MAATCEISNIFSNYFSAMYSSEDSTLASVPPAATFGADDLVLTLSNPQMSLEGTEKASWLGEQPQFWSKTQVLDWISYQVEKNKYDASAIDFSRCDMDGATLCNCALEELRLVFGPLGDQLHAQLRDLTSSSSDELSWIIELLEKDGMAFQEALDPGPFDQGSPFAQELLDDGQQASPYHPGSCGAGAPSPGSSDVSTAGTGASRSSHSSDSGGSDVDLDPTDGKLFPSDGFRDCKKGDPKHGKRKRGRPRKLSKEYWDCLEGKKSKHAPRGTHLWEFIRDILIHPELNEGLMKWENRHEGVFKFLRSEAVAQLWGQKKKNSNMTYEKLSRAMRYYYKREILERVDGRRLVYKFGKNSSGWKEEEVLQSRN
How it was run: as §1

CRX = CRX (Homo sapiens, UniProt O43186 1-299); conditions: protein: recombinant; tags: N-terminal GST; dsDNA, one strand shown
How it was run: as §1

ETV1 = ETV1 (Homo sapiens, UniProt P50549 1-477); conditions: protein: recombinant; tags: N-terminal GST; dsDNA, one strand shown
How it was run: as §1

Chain of HSF1 (Q00613 whole entry): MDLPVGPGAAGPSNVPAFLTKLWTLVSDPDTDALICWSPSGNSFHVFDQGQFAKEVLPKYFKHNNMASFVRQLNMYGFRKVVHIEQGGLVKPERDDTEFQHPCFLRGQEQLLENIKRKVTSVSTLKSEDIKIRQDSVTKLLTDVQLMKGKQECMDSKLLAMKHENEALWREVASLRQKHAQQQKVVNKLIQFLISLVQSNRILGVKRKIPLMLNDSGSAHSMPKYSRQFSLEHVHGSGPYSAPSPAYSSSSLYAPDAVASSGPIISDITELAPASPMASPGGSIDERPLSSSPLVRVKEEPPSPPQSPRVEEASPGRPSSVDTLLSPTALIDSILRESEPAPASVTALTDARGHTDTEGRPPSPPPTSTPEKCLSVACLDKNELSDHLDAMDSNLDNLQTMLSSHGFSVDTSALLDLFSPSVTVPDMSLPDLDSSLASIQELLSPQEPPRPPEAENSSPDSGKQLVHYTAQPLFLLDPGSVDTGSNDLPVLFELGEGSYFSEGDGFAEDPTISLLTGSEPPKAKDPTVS
Chain of ETV1 (P50549 whole entry): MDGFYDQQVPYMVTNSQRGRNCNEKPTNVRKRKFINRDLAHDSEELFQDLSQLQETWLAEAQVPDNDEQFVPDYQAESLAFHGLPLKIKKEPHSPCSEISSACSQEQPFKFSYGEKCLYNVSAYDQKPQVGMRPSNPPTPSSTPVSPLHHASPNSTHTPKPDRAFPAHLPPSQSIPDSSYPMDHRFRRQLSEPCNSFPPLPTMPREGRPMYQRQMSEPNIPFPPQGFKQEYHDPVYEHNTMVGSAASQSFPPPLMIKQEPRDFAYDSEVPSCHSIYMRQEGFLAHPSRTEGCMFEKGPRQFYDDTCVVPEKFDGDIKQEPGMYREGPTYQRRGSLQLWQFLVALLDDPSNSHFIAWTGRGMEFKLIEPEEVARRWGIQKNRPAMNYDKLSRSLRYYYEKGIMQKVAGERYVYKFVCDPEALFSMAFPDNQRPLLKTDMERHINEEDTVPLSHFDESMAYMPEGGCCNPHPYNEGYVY
Chain of ELF1 (P32519 whole entry): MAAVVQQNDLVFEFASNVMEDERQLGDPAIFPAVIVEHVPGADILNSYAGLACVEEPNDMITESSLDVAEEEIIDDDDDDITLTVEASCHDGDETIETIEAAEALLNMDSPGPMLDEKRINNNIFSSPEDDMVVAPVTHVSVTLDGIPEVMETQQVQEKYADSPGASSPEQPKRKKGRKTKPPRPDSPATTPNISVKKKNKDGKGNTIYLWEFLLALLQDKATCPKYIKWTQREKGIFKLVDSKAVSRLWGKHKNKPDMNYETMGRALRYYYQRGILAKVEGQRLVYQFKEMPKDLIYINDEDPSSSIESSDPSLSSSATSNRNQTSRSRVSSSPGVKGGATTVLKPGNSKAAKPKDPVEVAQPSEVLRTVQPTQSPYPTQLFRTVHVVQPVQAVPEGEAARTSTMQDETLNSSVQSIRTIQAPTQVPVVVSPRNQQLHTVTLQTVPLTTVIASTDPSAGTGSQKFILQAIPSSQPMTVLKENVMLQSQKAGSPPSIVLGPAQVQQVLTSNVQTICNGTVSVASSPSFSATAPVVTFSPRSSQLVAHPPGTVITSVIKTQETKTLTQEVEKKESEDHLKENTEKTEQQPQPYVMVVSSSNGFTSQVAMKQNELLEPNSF
Chain of ELF4 (Q99607 whole entry): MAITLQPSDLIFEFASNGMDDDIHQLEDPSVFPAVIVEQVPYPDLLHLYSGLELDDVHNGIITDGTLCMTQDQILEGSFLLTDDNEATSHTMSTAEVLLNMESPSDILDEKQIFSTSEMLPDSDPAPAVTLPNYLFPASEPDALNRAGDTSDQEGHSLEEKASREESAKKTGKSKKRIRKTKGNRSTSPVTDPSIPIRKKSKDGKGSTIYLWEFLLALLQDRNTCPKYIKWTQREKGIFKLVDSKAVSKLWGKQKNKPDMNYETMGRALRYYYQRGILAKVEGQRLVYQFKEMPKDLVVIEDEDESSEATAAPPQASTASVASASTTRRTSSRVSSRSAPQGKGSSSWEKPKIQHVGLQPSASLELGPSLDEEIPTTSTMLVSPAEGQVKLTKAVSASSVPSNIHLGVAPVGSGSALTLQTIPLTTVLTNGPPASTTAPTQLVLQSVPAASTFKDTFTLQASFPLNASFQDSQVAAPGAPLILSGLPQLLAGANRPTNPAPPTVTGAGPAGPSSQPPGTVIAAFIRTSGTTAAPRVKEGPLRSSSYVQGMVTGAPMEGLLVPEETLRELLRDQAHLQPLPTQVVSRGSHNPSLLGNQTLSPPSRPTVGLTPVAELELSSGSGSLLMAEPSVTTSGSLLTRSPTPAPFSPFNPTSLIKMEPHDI
Chain of ETV5 (P41161 whole entry): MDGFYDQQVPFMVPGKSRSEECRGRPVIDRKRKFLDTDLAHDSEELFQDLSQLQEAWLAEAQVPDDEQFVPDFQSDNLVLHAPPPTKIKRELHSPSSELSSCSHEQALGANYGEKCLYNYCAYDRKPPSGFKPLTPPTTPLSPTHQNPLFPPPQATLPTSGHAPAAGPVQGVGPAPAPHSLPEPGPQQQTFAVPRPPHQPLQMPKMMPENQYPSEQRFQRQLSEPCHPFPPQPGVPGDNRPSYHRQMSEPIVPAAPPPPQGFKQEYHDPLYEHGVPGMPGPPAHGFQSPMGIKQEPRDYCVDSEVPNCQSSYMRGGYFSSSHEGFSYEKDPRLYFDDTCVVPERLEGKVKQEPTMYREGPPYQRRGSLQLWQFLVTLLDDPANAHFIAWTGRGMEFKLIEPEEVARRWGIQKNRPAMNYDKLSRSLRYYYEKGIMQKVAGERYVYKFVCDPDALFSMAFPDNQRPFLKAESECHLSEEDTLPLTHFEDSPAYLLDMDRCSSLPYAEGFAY
Chain of CRX (O43186 whole entry): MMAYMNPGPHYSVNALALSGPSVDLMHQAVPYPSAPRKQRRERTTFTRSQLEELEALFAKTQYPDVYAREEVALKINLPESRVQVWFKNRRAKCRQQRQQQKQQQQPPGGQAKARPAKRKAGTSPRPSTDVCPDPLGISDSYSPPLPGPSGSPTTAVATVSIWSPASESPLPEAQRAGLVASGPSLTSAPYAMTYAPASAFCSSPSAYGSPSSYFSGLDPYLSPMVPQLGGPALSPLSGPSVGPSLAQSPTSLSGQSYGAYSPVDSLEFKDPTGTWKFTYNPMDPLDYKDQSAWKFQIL
Chain of SPIB (Q01892 whole entry): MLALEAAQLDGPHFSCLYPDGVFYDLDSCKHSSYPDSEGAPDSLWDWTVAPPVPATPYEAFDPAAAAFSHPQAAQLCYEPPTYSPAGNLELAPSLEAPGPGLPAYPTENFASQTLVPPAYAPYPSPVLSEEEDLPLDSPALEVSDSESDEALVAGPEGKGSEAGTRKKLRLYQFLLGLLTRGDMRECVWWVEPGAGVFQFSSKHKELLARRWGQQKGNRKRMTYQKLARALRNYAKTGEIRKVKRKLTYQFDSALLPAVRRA

AAGTAC
binding signal (FLI1): 1.52 fold enrichment (6-mer frequency, TF over GST control) | binding signal (ELK1): 1.74 fold enrichment (6-mer frequency, TF over GST control) | binding signal (GABPA): 1.44 fold enrichment (6-mer frequency, TF over GST control) | binding signal (ERG): 1.53 fold enrichment (6-mer frequency, TF over GST control) | binding signal (ELF1): 1.49 fold enrichment (6-mer frequency, TF over GST control) | binding signal (EHF): 1.59 fold enrichment (6-mer frequency, TF over GST control) | binding signal (SPI1): 1.62 fold enrichment (6-mer frequency, TF over GST control) | binding signal (SPIB): 1.57 fold enrichment (6-mer frequency, TF over GST control) | binding signal (ELK3): 1.73 fold enrichment (6-mer frequency, TF over GST control) | binding signal (FEV): 1.52 fold enrichment (6-mer frequency, TF over GST control) | binding signal (ETV5): 1.59 fold enrichment (6-mer frequency, TF over GST control) | binding signal (HSF1): 1.29 fold enrichment (6-mer frequency, TF over GST control) | binding signal (SPIC): 1.58 fold enrichment (6-mer frequency, TF over GST control) | binding signal (ELF4): 1.5 fold enrichment (6-mer frequency, TF over GST control) | binding signal (ELK4): 1.32 fold enrichment (6-mer frequency, TF over GST control) | binding signal (ETV2): 1.41 fold enrichment (6-mer frequency, TF over GST control) | binding signal (ELF3): 1.68 fold enrichment (6-mer frequency, TF over GST control) | binding signal (CRX): 1.34 fold enrichment (6-mer frequency, TF over GST control) | binding signal (ETV1): 1.49 fold enrichment (6-mer frequency, TF over GST control)
